This is an account of results in PubChem BioAssay AID1851 (National Center for Advancing Translational Sciences (NCATS), 2009).

Structures are written as SMILES. Several values for one entry are separate records, joined by “and”; a condition that tells them apart may be missing. Equal values may be shown once. The whole screen tested about 16,000 compounds, of which about 4,000 (25%) were called active. Roughly 26% stayed inconclusive and do not appear here. Calls follow the shape of the dose curve; as a rule, active = well fitted curve in the direction sought with a large enough effect; inconclusive = small, poorly fitted or top-dose-only effect, or effect the other way; inactive = no such curve, though single readings can be large or run the other way. The list is a sample of the results. Some structures have more than one record in an assay (separate samples or runs), and their calls can disagree.
% is scaled to controls: 0 for no effect and ±100 for the full control effect.

Sequence of Cytochrome P450 2C9 (Homo sapiens) (P11712 whole entry, looked up): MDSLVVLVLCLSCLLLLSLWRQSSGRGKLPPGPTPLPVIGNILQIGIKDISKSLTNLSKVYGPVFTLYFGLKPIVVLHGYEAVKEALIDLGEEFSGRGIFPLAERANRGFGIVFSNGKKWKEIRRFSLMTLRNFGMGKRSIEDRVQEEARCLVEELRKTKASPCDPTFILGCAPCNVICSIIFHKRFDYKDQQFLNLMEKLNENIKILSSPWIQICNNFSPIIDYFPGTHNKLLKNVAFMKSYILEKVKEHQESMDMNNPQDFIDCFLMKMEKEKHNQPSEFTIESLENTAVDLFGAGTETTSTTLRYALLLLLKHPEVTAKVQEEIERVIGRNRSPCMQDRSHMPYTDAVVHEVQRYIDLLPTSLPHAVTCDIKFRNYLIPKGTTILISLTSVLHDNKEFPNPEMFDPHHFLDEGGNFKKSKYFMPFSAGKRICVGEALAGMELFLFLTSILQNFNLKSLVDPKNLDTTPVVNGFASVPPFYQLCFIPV

In the test the target is Cytochrome P450 2C9 (Homo sapiens) (UniProt P11712). As to the kind of experiment: Cytochrome panel assay with activity outcomes. The note with it: recombinant CYP, pro-luciferin dealkylation, luminescence, p450-cyp2c9; series mostly up to 57.1 µM. As for the experimental part:
The P450 gene superfamily is involved in the metabolism and clearance of xenobiotics. This assay used various human CYP P450 isozymes to measure the dealkylation of various pro-luciferin substrates to luciferin. The luciferin is then measured by luminescence after the addition of a luciferase detection reagent. Pro-luciferin substrate concentration in the assay was equal to its KM for its CYP P450 isozyme. Inhibitors and some substrates limit the production of luciferin, and decrease measured luminescence.
NCGC Assay Protocol Summary:
1, Reagent, 2 uL, Isozyme and Pro-Luciferin
2, Library compounds, 23 nl, 40 uM to 0.24 nM dilution series
3, Controls, 23 nl, Isozyme specific inhibitor
4, Reagent, 2 uL, NADPH regeneration solution
5, Incubation time, 60 min, Isozyme specific temperature
6, Reagent, 4ul, Detection reagent
7, Incubation time, 20 min, Isozyme specific temperature
8, Detection, 1 sec, ViewLux luminescent read
The luciferase-based P450-GloTM Screening Systems were obtained from Promega (Madison, WI) for CYP 1A2 (V9770), CYP 2C9 (V9790), CYP2 C19 (V9880), CYP 2D6 (V9890), and CYP 3A4 Luciferin-PPXE (V9910) and were adapted for 1,536-well microplates and an automated protocol. The control compounds furafylline for 1A2 (F124), sulfaphenazole for CYP 2C9 (S0758), ketoconazole for CYP 2C19 (K1003), quinidine for 2D6 (Q3625), and ketoconazole for 3A4 (K1003) were purchased from Sigma Aldrich (St. Louis, MO). Recombinant P450 enzymes were obtained from baculovirus constructs expressed in insect cells (BD/Gentest).
Medium-binding white solid Kalypsys plates used. Mixtures kept on ice. 1A2: 10 nM 1A2, 100 uM Luc-ME, 100 mM KPO4; 2C9: 10 nM 2C9, 100 uM Luc-H, 25 mM KPO4; 2C19: 5 nM 2C19, 10 uM Luc-H EGE, 50 mM KPO4; 2D6: 5 nM 2D6, 30 uM Luc-ME EGE, 100 mM KPO4; 3A4: 10 nM, 25 uM Luc-PPXE. All amounts are reflected in their final concentration, working concentration is 2x.
NADPH regeneration solution: 1.3 mM NADP+, 3.3 mM glucose-6-phosphate, 3.3 mM MgCl2, 0.4 U/mL glucose-6-phosphate dehydrogenase for all isozymes, 200 mM KPO4 for 3A4. Mixture prepared at RT but kept on ice during automated run.
RT incubation in auxilliary plate hotel for 1A2, 2D6, and 3A4; 37C for 2C9 and 2C19.
Keywords: P450, CYP1A2, CYP2C19, CYP2C9, CYP2D6, CYP3A4, Luciferase, MLSMR, MLSCN, NIH Roadmap, qHTS, NCGC
For the compound `O=c1[nH]c(=O)n(CCC2=CCCCC2)c(O)c1C=Nc1cccc(F)c1`, the activity, negative = inhibition result is “inactive”. The same measure, in the same setting: under `CC[N+](CC)(CCNC(=O)C(=O)NCC[N+](CC)(CC)Cc1ccccc1Cl)Cc1ccccc1Cl` stands “inactive”. On the same count and under the same terms, to `CN1[C@@H](C[C@@H](O)c2ccccc2)CCC[C@@H]1C[C@H](O)c1ccccc1` belongs “inactive”; to `COc1ccc2c(c1O)-c1cccc3c1[C@H](C2)N(C)CC3`, “inactive”. On to `O=C(/C=C\c1ccc(Cl)cc1)N[C@@]12CCC(=O)[C@@H]3Oc4c(O)ccc5c4[C@@]31CCN(CC1CC1)[C@@H]2C5`, for which the AC50 (usually the concentration giving half of the maximal activity seen) is 15.8 µM (active). Turning to `CC(C)(C)c1o[nH]c(=O)c1C[C@H](N)C(=O)O`, the activity, negative = inhibition entry was “inactive”. Regarding `CCCN[C@@H]1CCc2c(OC)cccc2[C@@H]1C`, the activity, negative = inhibition entry is “inactive”. The same measure, in the same setting: to `CC(C)(C)NC[C@@H](O)COc1cccc2[nH]c(C#N)cc12` belongs “inactive”.

Turning to `O=c1c2ccccc2c2ccccc2c(=O)n1-c1cc2c3ccccc3ccc2c2ccccc12`, the AC50 is 0.316 µM (active). For the compound `CN(C)CCC=C1c2ccccc2CCc2ccccc21`, the activity, negative = inhibition result is “inactive”.

Consider `O=C(O)[C@@H](O)[C@@H](O)[C@@H]1[O][Sb][O][C@@H]1CO`, for which the activity, negative = inhibition was 5.16% [at 11.4 µM] (inactive). As to `COC(=O)[C@@H]1[C@@H](O)[C@@]2(O)c3c(OC)cc(OC)cc3O[C@@]2(c2ccc(OC)cc2)[C@H]1c1ccccc1`, the activity, negative = inhibition is -21.1% [at 11.4 µM] (inactive).

For the compound `O=C(O)C[O][Sb][O]CC(=O)O`, the activity, negative = inhibition was 3.17% [at 11.4 µM] (inactive). Take `COC(=O)N1CCN(C(=O)Cc2ccc(Cl)c(Cl)c2)[C@H](CN2CCCC2)C1`: the concentration at half-maximal activity (AC50) entry is “inactive and 12.6 µM (active)”. For `CC[N+](C)(C)c1cccc(O)c1`, the activity, negative = inhibition entry was “inactive”. The same measure, in the same setting: to `Cc1cc[c]([Sb]2[O][C@H]([C@H](O)[C@H](O)C(=O)O)[C@@H](CO)[O]2)cc1` belongs 14% [at 11.4 µM] (inactive). `O=C(c1csnn1)N1CCC2(CC1)CN(Cc1ccncc1)C2`: the AC50 was 10 µM (active). On the same count and under the same terms, under `NCC#Cc1ccccc1` stands 10 µM (active). As for `CC(C)n1cnc2c(C(=O)N[C@H]3CN4CCC3CC4)cc(Cl)cc21`, the AC50 was 0.398 µM (active). `C[N+]1(C)CCN(c2ccccc2)CC1`: the activity, negative = inhibition entry was “inactive”.

In the case of `O=C(O)CS(=O)(=O)C(c1ccccc1)c1ccccc1`, the activity, negative = inhibition is -12.7% [at 11.4 µM] (inactive). Still for that read-out and setting: under `C[N+]1(C)CCO[C@](O)(c2ccc(-c3ccc([C@]4(O)C[N+](C)(C)CCO4)cc3)cc2)C1` stands “inactive”. Regarding `CCC1(CCSC(=N)N)C(=O)NC(=O)NC1=O`, the activity, negative = inhibition was 12.6% [at 11.4 µM] (inactive).

As for `CCCN1CCO[C@@H]2c3cc(O)ccc3OC[C@H]21`, the activity, negative = inhibition entry is “inactive”. Still for that read-out and setting: under `C=CCN1C(=O)NC(=O)/C(=C/c2cccn2C)C1=O` stands “inactive”. For `S=C=Nc1cccc(C2(N3CCCCC3)CCCCC2)c1`, the activity, negative = inhibition result is “inactive”. Regarding `Cc1cc(C)nc(NC2=NCCS2)n1`, the activity, negative = inhibition result is “inactive”. On the same count and under the same terms, to `C[N+]1(C)[C@@H]2CC[C@H]1CC(OC(=O)[C@@H](CO)c1ccccc1)C2` (some centres undefined) belongs “inactive”. Turning to `COc1ccc(CNC(=O)/C=C\c2ccc3[nH]cc(CCN(C)C)c3c2)cc1`, the activity, negative = inhibition entry was “inactive”. The same measure, in the same setting: to `CCN1CCN(S(=O)(=O)c2ccc(Cl)nc2)CC1` belongs “inactive”; to `O=c1cc(-c2ccc(O)cc2)oc2c([C@H]3O[C@@H](CO)[C@@H](O)[C@@H](O)[C@@H]3O)c(O)cc(O)c12`, “inactive”. The same measure, in the same setting: under `N[C@@H](Cc1ccccc1)P(=O)(O)O` stands -8.88% [at 11.4 µM] (inactive). As to `CC(C)Oc1cccnc1N(C)C1CCN(Cc2ccccc2)CC1`, the activity, negative = inhibition entry is “inactive”. Regarding `Brc1c(NC2=NCCN2)ccc2nccnc12`, the activity, negative = inhibition result is “inactive”. For the compound `CC[C@@H](CO)NC(=O)[C@H]1C=C2c3cccc4c3c(cn4C)C[C@H]2N(C)C1`, the activity, negative = inhibition entry was “inactive”.

Consider `CC(=O)N1CC[N+](C)(C)CC1`, for which the activity, negative = inhibition result is “inactive”.

As for `O=C(c1cc(-c2ccccc2)nc2ccccc12)N1CCC2(CC1)OCCO2`, the AC50 is 28.2 µM (active). The same measure, in the same setting: to `Cc1nc(-c2ccc(-c3ccc(C(=O)N4CCc5cc6c(cc54)C4(CCN(C)CC4)CO6)cc3)c(C)c2)no1` belongs “inactive and 7.94 µM (active)”.

For the compound `O=P(Nc1ccccc1)(Nc1ccccc1)Oc1cccc(Cl)c1`, the AC50 was 12.6 µM (active).

`O=C1CS[C@@H](c2ccccc2Cl)c2cc(Cl)ccc2N1`: the AC50 is 15.8 µM (active). As to `CC[C@]1(C2=NCCN2)Cc2ccccc2O1`, the activity, negative = inhibition result is “inactive”. With `O=C1CC[C@@]2(O)[C@H]3Cc4ccc(O)c5c4[C@@]2(CCN3CC2CC2)[C@@H]1O5`, the activity, negative = inhibition result is “inactive”. As for `C[N+]1([O-])[C@@H]2CC(OC(=O)[C@@H](CO)c3ccccc3)C[C@@H]1[C@H]1O[C@H]12` (some centres undefined), the activity, negative = inhibition entry is “inactive”. `c1ccc2c(N3CCNCC3)cccc2c1`: the activity, negative = inhibition result was “inactive”. On to `CC(=O)OCC(=O)[C@@H]1CC[C@H]2[C@H]3CC[C@H]4C[C@@H](O)CC[C@]4(C)[C@@H]3C(=O)C[C@@]12C`, for which the activity, negative = inhibition entry was “inactive”. On the same count and under the same terms, to `CCCN(CCC)C1Cc2cc(OC)c(OC)cc2C1` belongs “inactive”.

On to `COc1cc([C@@H](O)CN)ccc1O`, for which the activity, negative = inhibition entry is “inactive”. On to `CCn1cnc2c(Nc3cccc(Cl)c3)nc(N[C@@H]3CCCC[C@H]3N)nc21`, for which the activity, negative = inhibition entry was “inactive”. Regarding `CCN(CC)C1=NC(=[N+](CC)CC)c2ccccc21`, the activity, negative = inhibition result is “inactive”.
